Results taken from PubChem BioAssay (NCI).
About 79,000 compounds went through this panel and 15% of them were active in at least one assay; those are over-represented in the sample as a whole. Activity calls are given as the source filed them. Rule as the data show it: active = growth inhibition above about 70%; inactive = the rest.

How the values were obtained:
[1] = NCI Yeast Anticancer Drug Screen. Data for the rad52 strain (AID 147);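 also: 0% = growth of vehicle-treated control cultures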; settings: S. cerevisiae rad52 mutant growth inhibition, stronger effect = higher value
Summary of the method: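 Genetically altered yeast (DNA damage repair defect) treated with compound; inhibition calculated relative to vehicle.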

[2] = NCI Yeast Anticancer Drug Screen. Data for the wt1 strain (AID 149);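 also: 0% = growth of vehicle-treated wt1 cultures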; settings: S. cerevisiae wt1 strain (SPY 50644) growth inhibition, stronger effect = higher value
Summary of the method: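 Growth inhibition read against vehicle controls after compound exposure of the wt1 yeast strain.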

[3] = NCI Yeast Anticancer Drug Screen. Data for the rad50EPP+ strain (AID 151);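 also: 0% = growth of vehicle-treated control cultures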; settings: S. cerevisiae rad50 mutant strain, stronger effect = higher value
Summary of the method: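 Strain rad50EPP+; compound exposure; % growth inhibition vs vehicle.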

[4] = NCI Yeast Anticancer Drug Screen. Data for the mgt1 strain (AID 153); settings: S. cerevisiae mgt1 mutant growth inhibition, stronger effect = higher value
Summary of the method: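 Read-out: yeast growth inhibition vs vehicle control. Strain mgt1, drawn from a panel altered in DNA damage repair or cell cycle control.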

[5] = NCI Yeast Anticancer Drug Screen. Data for the rad50 strain (AID 155);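 also: 0% = growth of vehicle-only cultures of the same strain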; settings: S. cerevisiae rad50 strain growth inhibition, stronger effect = higher value
Summary of the method: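 Readout: growth inhibition relative to vehicle-treated cultures. Compound exposure was carried out in a genetically defined yeast strain deficient in DNA damage repair.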

[6] = NCI Yeast Anticancer Drug Screen. Data for the mec2-1 strain (AID 157); settings: S. cerevisiae mec2-1 strain, stronger effect = higher value
Summary of the method: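 Cells of the genetically defined mec2-1 yeast strain are incubated with test compound. Inhibition of growth is calculated against vehicle-treated controls.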

[7] = NCI Yeast Anticancer Drug Screen. Data for the rad14 strain (AID 159);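 also: 0% = growth of vehicle-treated control cultures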; settings: S. cerevisiae rad14 strain growth inhibition, stronger effect = higher value
Summary of the method: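 Growth inhibition vs vehicle controls; genetically altered yeast strain (DNA damage repair defect) treated with test compounds.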

[8] = NCI Yeast Anticancer Drug Screen. Data for the sgs1 mgt1 strain (AID 161);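 also: 0% = growth of cultures given vehicle only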; settings: S. cerevisiae sgs1 mgt1 strain, stronger effect = higher value
Summary of the method: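 Mutant yeast exposed to compound; growth scored against vehicle-only wells.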

[9] = NCI Yeast Anticancer Drug Screen. Data for the CLN2oe strain (AID 163);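 also: 0% = growth of vehicle-only control cultures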; settings: S. cerevisiae CLN2oe strain, stronger effect = higher value
Summary of the method: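 Strain altered in cell-cycle control, incubated with compound; growth compared to solvent-treated controls.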

[10] = NCI Yeast Anticancer Drug Screen. Data for the cln2 rad14 strain (AID 165);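 also: 0% = growth equal to vehicle treated cultures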; settings: S. cerevisiae cln2 rad14 strain, stronger effect = higher value
Summary of the method: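 The screen exposed genetically defined yeast (cln2 rad14) to test compounds and scored growth inhibition relative to vehicle-treated controls.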

[11] = NCI Yeast Anticancer Drug Screen. Data for the bub3 strain (AID 167); settings: S. cerevisiae bub3 mutant strain, stronger effect = higher value
Summary of the method: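 Readout: yeast growth inhibition, expressed relative to vehicle-only wells. The test organism is a mutant strain from a panel with lesions in DNA repair or checkpoint genes.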

[12] = NCI Yeast Anticancer Drug Screen. Data for the wt2 strain (AID 169);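 also: 0% = growth of vehicle-treated yeast cultures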; settings: S. cerevisiae wt2 strain growth inhibition, stronger effect = higher value
Summary of the method: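 Steps: yeast strain treated with compound; growth recorded; inhibition calculated relative to cultures given vehicle alone.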

[13] = NCI Yeast Anticancer Drug Screen. Data for the mlh1 strain (AID 171);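 also: 0% = growth of vehicle-treated control cultures of the same strain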; settings: S. cerevisiae mlh1 strain growth inhibition, stronger effect = higher value
Summary of the method: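 Yeast screen: mutant strain plus compound, growth scored against vehicle control wells.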

[14] = NCI Yeast Anticancer Drug Screen. Data for the sgs1 strain (AID 173);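 also: 0% = growth of vehicle-only control cultures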; settings: S. cerevisiae sgs1 mutant, stronger effect = higher value
Summary of the method: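 Inhibition of yeast growth served as the measure. The mutant strain was treated with each compound, and growth was normalised to cultures receiving vehicle alone.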

[15] = NCI Yeast Anticancer Drug Screen. Data for the mlh1 rad18 strain (AID 175); settings: S. cerevisiae mlh1 rad18 strain growth inhibition, stronger effect = higher value
Summary of the method: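 Compound-treated yeast growth, normalised to vehicle controls. Strain bears defined DNA repair mutations.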

[16] = NCI Yeast Anticancer Drug Screen. Data for the rad18 strain (AID 177); settings: S. cerevisiae rad18 mutant growth inhibition, stronger effect = higher value
Summary of the method: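 Inhibition values reflect reduced yeast growth compared with vehicle-treated controls, using a strain engineered with a DNA damage repair defect.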

[17] = at 5.0 µM (retest, dose inferred, filed as 0.5)
[18] = at 50.0 µM (retest, dose inferred, filed as 5.0)

Measured: growth inhibition

O=S(=O)(O)c1ccc(Cl)cc1.[Cd]
inactive: [1]; at 1.2 µM 3% | [1]; at 3.7 µM 9% | [1]; at 11.0 µM 35% | [1]; at 33.0 µM 50% | [1]; at 100.0 µM 66% | [2]; at 1.2 µM 2% | [2]; at 3.7 µM 11% | [2]; at 11.0 µM 25% | [2]; at 33.0 µM 55% | [3]; at 1.2 µM 9% | [3]; at 3.7 µM 14% | [3]; at 11.0 µM 23% | [3]; at 33.0 µM 56% | [4]; at 1.2 µM 0% | [4]; at 3.7 µM 15% | [4]; at 11.0 µM 27% | [4]; at 33.0 µM 55% | [5]; at 1.2 µM -2% | [5]; at 3.7 µM 15% | [5]; [17] 25% | [5]; at 11.0 µM 47% | [5]; [18] 46% | [5]; at 50.0 µM 57.1% | [6]; at 1.2 µM -2% | [6]; at 3.7 µM 5% | [6]; [17] 6% | [6]; at 11.0 µM 14% | [6]; at 33.0 µM 25% | [6]; [18] 46% | [6]; at 50.0 µM 39.4% | [6]; at 100.0 µM 37% | [7]; at 1.2 µM -2% | [7]; at 3.7 µM 18% | [7]; at 11.0 µM 48% | [8]; [17] 23% | [8]; [18] 53% | [8]; at 50.0 µM 50.5% | [9]; at 1.2 µM -18% | [9]; at 3.7 µM -17% | [9]; at 11.0 µM -6% | [9]; at 33.0 µM 8% | [9]; at 100.0 µM 20% | [10]; [17] 8% | [10]; [18] 11% | [10]; at 50.0 µM 21.4% | [11]; at 1.2 µM -8% | [11]; at 3.7 µM 8% | [11]; [17] -6% | [11]; at 11.0 µM 6% | [11]; at 33.0 µM 19% | [11]; [18] 27% | [11]; at 50.0 µM 2.7% | [11]; at 100.0 µM 30% | [12]; at 1.2 µM 2% | [12]; at 3.7 µM 11% | [12]; at 11.0 µM 20% | [12]; at 33.0 µM 32% | [12]; at 100.0 µM 44% | [13]; at 1.2 µM -1% | [13]; at 3.7 µM 7% | [13]; at 11.0 µM 17% | [13]; at 33.0 µM 50% | [14]; at 1.2 µM 2% | [14]; at 3.7 µM 10% | [14]; at 11.0 µM 17% | [14]; at 33.0 µM 29% | [14]; at 100.0 µM 44% | [15]; [17] 24% | [15]; [18] 47% | [15]; at 50.0 µM 59% | [16]; at 1.2 µM 0% | [16]; at 3.7 µM 8% | [16]; at 11.0 µM 23% | [16]; at 33.0 µM 44% | [16]; at 100.0 µM 51%
active: [2]; at 100.0 µM 73% | [3]; at 100.0 µM 75% | [4]; at 100.0 µM 77% | [5]; at 33.0 µM 73% | [5]; at 100.0 µM 84% | [7]; at 33.0 µM 71% | [7]; at 100.0 µM 86% | [13]; at 100.0 µM 82%
